PLK1 PBD block = blocks phosphopeptide binding to human PLK1 polo-box domain; P53350; Plk1 PBD binding of FITC phosphopeptide, fluorescence polarization; Potency, µM, for the others: max response, negative = inhibition, hits mostly inhibitors; 360,000 compounds, 2.8% hits; AID 720504; further: series mostly up to about 57 µM; on the % scale 0 is the no-effect control and ±100 the full control effect; nearly all actives have a fitted effect of over 65% in size
12-LOX inh = blocks human arachidonate 12S-lipoxygenase; P18054; purified 12hLO, xylenol orange hydroperoxide absorbance; Potency, µM (doses to about 108 µM), for inactives: at the highest dose activity change, negative = inhibition, usual class: inhibitors; 580,000 compounds, 1.1% hits; further: on the % scale 0 is the no-effect control and ±100 the full control effect
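Hydroperoxide product was detected by ferrous iron/xylenol orange as the 573 to 405 nm absorbance ratio. Arachidonic acid at 40 uM (final) was turned over for 30 min at room temperature by 150 nM human 12hLO, pH 7.0 Hepes buffer, after 15 min compound preincubation.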
G9a block = blocks human histone lysine methyltransferase G9a | Q96KQ7 | G9a H3K9 monomethylation, AlphaScreen, 2 h | Potency, µM (doses to about 102 µM), inactives show at the highest dose activity, negative = inhibition, actives largely listed as inhibitors | 350,000 compounds, 8.8% hits; further: on the % scale 0 is the no-effect control and ±100 the full control effect; nearly all actives have a fitted effect of over 75% in size
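AlphaScreen read-out: biotin-H3K9 peptide (500 nM) methylation by 20 nM enzyme with 20 uM SAM, 2 h at room temperature after 15 min compound preincubation; anti-monomethyl H3K9 antibody plus donor/acceptor beads, 10 min dark.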
HP1b binding inh = blocks HP1-beta chromodomain binding to methylated histone tails. P83916. AlphaScreen HP1-beta / biotin-H3K9me3 peptide binding. Potency, µM (highest dose often 114 µM), without a hit: top-dose activity change, negative = inhibition, actives largely listed as inhibitors. 390,000 compounds, 0.56% hits; further: nearly all actives have a fitted effect of over 70% in size
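HP1-beta protein (50 nM final) preincubated 30 min at room temperature with biotinylated H3(1-18)K9me3 peptide (50 nM) in PBS pH 7.4, 0.01% Tween-20, then compound added for 30 min. AlphaScreen streptavidin donor/nickel chelate acceptor beads (10 ug/mL final), 30 min dark, luminescence read.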
BAZ2B block = BAZ2B (human) inhibition | Q9UIF8 | AlphaScreen BAZ2B-H3K14Ac peptide displacement | Potency, µM (titrated, usually from 114 µM), inactives show at the top dose activity change, negative = inhibition, actives largely listed as inhibitors | 360,000 compounds, 4.4% hits | AID 504333; further: on the % scale 0 is the no-effect control and ±100 the full control effect; nearly all actives have a fitted effect of over 60% in size
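AlphaScreen displacement: compounds (up to 110uM) incubated 30 min at room temperature with a preformed 50 nM BAZ2B/50 nM biotinylated H3K14Ac peptide complex in PBS pH 7.4 with Tween-20. Donor and acceptor beads at 10 ug/mL final added, 20 min light-protected before reading.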
JMJD2A Tudor inh = blocks the human JMJD2A Tudor domain; AlphaScreen JMJD2A-Tudor / H3K4me3 peptide binding; Potency, µM (series often up to 114 µM), for the others: top-dose activity change, negative = inhibition, hits mostly inhibitors; 390,000 compounds, 4.4% hits; further: on the % scale 0 is the no-effect control and ±100 the full control effect; nearly all actives have a fitted effect of over 50% in size
The depositor's hits bear a star; [ ] = remark or other dose. Sampled rows, rich in hits. Any-hit rate of the full collection: about 9%. The call rests on the fitted dose curve; in most records, active means well fitted curve in the direction sought with a large enough effect; inconclusive means small, poorly fitted or top-dose-only effect, or another doubt; inactive means no such curve, though single readings can be large; an effect the other way counts as inactive or inconclusive. Potency means the concentration at half of the fitted maximal effect.

How did CN1CCN(c2ncc3nc(-c4cn(C)c5ccccc45)c(=O)n(-c4ccccc4)c3n2)CC1 do in these assays?
12-LOX inh: 6.31µM*; G9a block: -4.6%[0.501 µM]

What do the screens show for `Cc1cc(CNC(=O)Cn2nc(C)c([N+](=O)[O-])c2C)c2ccccc2n1`?
PLK1 PBD block: -12.1%; 12-LOX inh: -17.9%; G9a block: 35.5µM*; HP1b binding inh: 35.3%; BAZ2B block: -18.8%; JMJD2A Tudor inh: -19.3%

Results for O=C(/C=C/c1ccco1)Nc1ccccc1N1CCCCC1 ?
PLK1 PBD block: -11.9%; 12-LOX inh: 0.7%; G9a block: 50.1µM*; HP1b binding inh: inconclusive; BAZ2B block: inconclusive; JMJD2A Tudor inh: -22.5%

What do the screens show for `CCOCCn1nc(C)cc1C(=O)N1CCC2(CC1)[C@H](O)C[C@@H]2OCC`?
12-LOX inh: -5.4%

How did CC(=O)Nc1ccc(N2CCOCC2)c(Cl)c1 do in these assays?
PLK1 PBD block: -7.2%; 12-LOX inh: -5.1%; G9a block: 1.3%; HP1b binding inh: 24.3%; BAZ2B block: -15.8%; JMJD2A Tudor inh: -13.4%

How did O=[N+]([O-])c1ccccc1-c1ccc(/C=N/O)o1 do in these assays?
12-LOX inh: -27.9%

Results for Cc1cc(NC(=O)CN2CCCCC2)no1 ?
PLK1 PBD block: -7.5%; 12-LOX inh: inconclusive; G9a block: inconclusive; HP1b binding inh: inconclusive; BAZ2B block: 56.2µM*; JMJD2A Tudor inh: inconclusive

What do the screens show for `COc1cc2c(C(=O)NCc3ccc(C)o3)cn(CC(C)C)c(=O)c2cc1OC`?
PLK1 PBD block: -14.6%; 12-LOX inh: -9.8%; G9a block: 44.7µM*; HP1b binding inh: 10.2%; BAZ2B block: 4.4%[57.1 µM]; JMJD2A Tudor inh: -21.2%

Results for O=C(Cn1ncn2c(cc3ccccc32)c1=O)NCc1ccco1 ?
PLK1 PBD block: -11.3%; 12-LOX inh: -10.2%; G9a block: inconclusive; HP1b binding inh: 7.3%; BAZ2B block: 50.1µM*; JMJD2A Tudor inh: inconclusive

What do the screens show for `COc1ccc(-c2c(-c3cc(OC)cc(OC)c3)n(C)c3ccc(Br)cc23)cc1`?
PLK1 PBD block: -4.3%; 12-LOX inh: 21.9%; G9a block: 27.6%[2.33 µM]; HP1b binding inh: 24.4%; BAZ2B block: -36.5%; JMJD2A Tudor inh: -26.1%

Results for Oc1ccc(C[C@@H](CN2CCC[C@@H]2CN2C(=S)NC[C@@H]2Cc2ccccc2)N2C[C@H](Cc3ccccc3)N(CCc3ccccc3)C2=S)cc1 ?
PLK1 PBD block: -7.9%; 12-LOX inh: -21.2%

What do the screens show for `CN(C)c1cccc(C(=O)NNC(=S)NC2CC3CCC2C3)c1` (stereo not given)?
PLK1 PBD block: -13.9%; 12-LOX inh: -9.0%; G9a block: 50.1µM*; HP1b binding inh: inconclusive; BAZ2B block: -25.6%; JMJD2A Tudor inh: inconclusive

Results for CCOC(=O)c1c(NC(=O)COc2ccccc2)sc(C(C)=O)c1C ?
12-LOX inh: -8.9%; G9a block: 12.6µM*; HP1b binding inh: inconclusive; BAZ2B block: 4.9%; JMJD2A Tudor inh: -0.6%

What do the screens show for `C[C@H](O)[C@@H]1C(=O)N2CCc3c([nH]c4c(-c5ccccc5)cccc34)[C@@H]2C[C@@H]1N(C)C(=O)Nc1ccccc1`?
12-LOX inh: -9.7%

How did CCCCOC(=O)c1ccc(NC(=O)C(=O)NCCN(CC)CC)cc1 do in these assays?
PLK1 PBD block: -8.0%; 12-LOX inh: 0.0%; G9a block: -2.7%; HP1b binding inh: -3.4%; BAZ2B block: -7.1%; JMJD2A Tudor inh: -14.6%

How did Cc1nnsc1C(=O)NNc1c(Cl)cccc1Cl do in these assays?
PLK1 PBD block: -7.2%; 12-LOX inh: inconclusive; G9a block: 8.91µM*; HP1b binding inh: 33.1%; BAZ2B block: 4.0%; JMJD2A Tudor inh: -8.3%

Results for Cc1ccc(S(=O)(=O)N2CCC(C(=O)N[C@H](C(=O)NC3CCS(=O)(=O)C3)C(C)C)CC2)cc1 (stereo not given in full) ?
PLK1 PBD block: -2.0%; 12-LOX inh: 380.9%; G9a block: -39.9%[12.7 µM]; HP1b binding inh: 51.7%; BAZ2B block: -5.4%; JMJD2A Tudor inh: -4.1%

How did CCOC(=O)C1CCN(C(=S)NC(=O)c2cccs2)CC1 do in these assays?
PLK1 PBD block: -24.8%; 12-LOX inh: -3.2%; G9a block: 39.8µM*; HP1b binding inh: inconclusive; BAZ2B block: -22.2%; JMJD2A Tudor inh: -34.5%

What do the screens show for `CCNC(=O)CSc1nnc(-c2ccccc2Cl)n1-c1cccc(C(F)(F)F)c1`?
12-LOX inh: 27.7%

Results for CC(C)C[C@H]1CNC(=O)C(=O)N1C[C@H]1CCCN1C[C@H](CC(C)C)N1C[C@H](Cc2ccccc2)N(CC2CCCCC2)C(=O)C1=O ?
PLK1 PBD block: -6.6%; 12-LOX inh: -12.3%

Results for COC(c1ccccc1)c1nnc(CCC(=O)NC2CCCCC2)o1 (stereo not given) ?
PLK1 PBD block: -4.9%; 12-LOX inh: 3.7%; G9a block: inconclusive; HP1b binding inh: 33.2%; BAZ2B block: 1.7%; JMJD2A Tudor inh: -17.7%

What do the screens show for `Cc1ccc(CC2CC(=O)N(Cc3ccco3)C2=O)cc1` (stereo not given)?
PLK1 PBD block: -23.5%; 12-LOX inh: inconclusive; G9a block: 39.8µM*; HP1b binding inh: 4.2%; BAZ2B block: 3.1%; JMJD2A Tudor inh: -24.6%

What do the screens show for `CCC(C)[C@H]1CNCCN1CCc1cc(C(F)(F)F)cc(C(F)(F)F)c1` (stereo not given in full)?
PLK1 PBD block: -5.3%; 12-LOX inh: -19.2%; G9a block: -19.5%[2.33 µM]; HP1b binding inh: 25.6%; BAZ2B block: 50.1µM*; JMJD2A Tudor inh: -34.5%

Results for COC(=O)c1ccc(NC(=O)CSc2nc(=O)cc(N)n2-c2ccccc2)cc1 ?
PLK1 PBD block: 26.7µM*; 12-LOX inh: -2.2%; G9a block: -3.7%; HP1b binding inh: 6.8%; BAZ2B block: -11.6%; JMJD2A Tudor inh: -26.1%

Results for Cc1cccc(NC(=O)CSCC(=O)Nc2cc(S(=O)(=O)N3CCOCC3)ccc2OC(C)C)c1 ?
PLK1 PBD block: -1.5%; 12-LOX inh: -9.8%; G9a block: -50.4%; HP1b binding inh: 10.1%; BAZ2B block: -3.3%; JMJD2A Tudor inh: -18.6%

How did CCOCCCNC(=O)CSCc1nc(-c2ccc(SC)cc2)oc1C do in these assays?
PLK1 PBD block: 29.9µM*; 12-LOX inh: 0.0%; G9a block: 17.5%[59 µM]; HP1b binding inh: -4.0%; BAZ2B block: -7.5%; JMJD2A Tudor inh: -28.2%

What do the screens show for `COc1cccc2c1C1(O)C2CCCCCCCCCC12OCCCO2` (stereo not given)?
PLK1 PBD block: -10.6%; 12-LOX inh: -17.5%; HP1b binding inh: 17.9%; JMJD2A Tudor inh: -4.2%

Screening data from PubChem.
